Measured values published in the supplement of paper PMC10849652.
About 7,900 targets were measured; listed, in parts, are those with a hit and a random draw of the rest. About 0.6% of all pairs of compound and target were hits.

What follows are targets tested with C=CC(=O)N1CCC[C@@H](n2nc(-c3ccc(Oc4ccccc4)cc3)c3c(N)ncnc32)C1 [ibrutinib] (assay: log2 fold change, soluble protein after heating vs DMSO (PISA); higher = thermal stabilisation; K562 cells, 10 uM, 30 min; active = over 0.2 and 3.5 SD of the protein, either way, in both replicates (recomputed)).
Method in brief: (§1)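 Values are thermal stability changes relative to control samples and are taken from duplicates. They are stated as log2 fold changes. Before quantification by TMTpro 16plex LC-MS/MS with equalised channel sums, K562 cells at 2×10^6 cells/mL were treated with 10 μM compound for 30 min, heated in aliquots for 3 min across 48°C-58°C, pooled, extracted in PBS with 0.5% NP-40 at 4°C, and centrifuged at 21,000xg for 90 min to give the soluble supernatant.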

Sequence of UniProt A1L0T0 (A1L0T0 whole entry, looked up): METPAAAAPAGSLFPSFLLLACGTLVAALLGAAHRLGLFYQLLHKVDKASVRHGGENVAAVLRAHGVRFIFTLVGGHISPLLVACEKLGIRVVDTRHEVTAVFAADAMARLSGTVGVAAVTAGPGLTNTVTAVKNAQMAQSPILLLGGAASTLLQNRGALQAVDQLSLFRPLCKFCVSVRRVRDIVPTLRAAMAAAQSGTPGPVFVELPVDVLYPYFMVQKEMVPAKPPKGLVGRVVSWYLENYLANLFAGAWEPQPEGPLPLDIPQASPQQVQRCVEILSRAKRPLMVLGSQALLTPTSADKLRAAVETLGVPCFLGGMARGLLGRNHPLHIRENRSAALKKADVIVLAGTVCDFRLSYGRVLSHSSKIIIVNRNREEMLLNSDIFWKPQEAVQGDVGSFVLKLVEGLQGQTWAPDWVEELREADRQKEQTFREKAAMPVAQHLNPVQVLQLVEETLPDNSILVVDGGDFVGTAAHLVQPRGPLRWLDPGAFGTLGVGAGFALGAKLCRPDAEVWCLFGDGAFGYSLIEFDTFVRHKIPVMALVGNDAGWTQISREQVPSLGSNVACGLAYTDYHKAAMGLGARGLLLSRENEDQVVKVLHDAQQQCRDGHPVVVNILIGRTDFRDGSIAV
Sequence of UniProt Q8WV07 (Q8WV07 whole entry, looked up): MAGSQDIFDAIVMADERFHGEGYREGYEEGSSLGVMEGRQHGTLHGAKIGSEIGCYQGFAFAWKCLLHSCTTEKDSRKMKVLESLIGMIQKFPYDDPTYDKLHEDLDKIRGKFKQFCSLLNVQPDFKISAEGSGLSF
Sequence of UniProt O94822 (O94822 whole entry, looked up): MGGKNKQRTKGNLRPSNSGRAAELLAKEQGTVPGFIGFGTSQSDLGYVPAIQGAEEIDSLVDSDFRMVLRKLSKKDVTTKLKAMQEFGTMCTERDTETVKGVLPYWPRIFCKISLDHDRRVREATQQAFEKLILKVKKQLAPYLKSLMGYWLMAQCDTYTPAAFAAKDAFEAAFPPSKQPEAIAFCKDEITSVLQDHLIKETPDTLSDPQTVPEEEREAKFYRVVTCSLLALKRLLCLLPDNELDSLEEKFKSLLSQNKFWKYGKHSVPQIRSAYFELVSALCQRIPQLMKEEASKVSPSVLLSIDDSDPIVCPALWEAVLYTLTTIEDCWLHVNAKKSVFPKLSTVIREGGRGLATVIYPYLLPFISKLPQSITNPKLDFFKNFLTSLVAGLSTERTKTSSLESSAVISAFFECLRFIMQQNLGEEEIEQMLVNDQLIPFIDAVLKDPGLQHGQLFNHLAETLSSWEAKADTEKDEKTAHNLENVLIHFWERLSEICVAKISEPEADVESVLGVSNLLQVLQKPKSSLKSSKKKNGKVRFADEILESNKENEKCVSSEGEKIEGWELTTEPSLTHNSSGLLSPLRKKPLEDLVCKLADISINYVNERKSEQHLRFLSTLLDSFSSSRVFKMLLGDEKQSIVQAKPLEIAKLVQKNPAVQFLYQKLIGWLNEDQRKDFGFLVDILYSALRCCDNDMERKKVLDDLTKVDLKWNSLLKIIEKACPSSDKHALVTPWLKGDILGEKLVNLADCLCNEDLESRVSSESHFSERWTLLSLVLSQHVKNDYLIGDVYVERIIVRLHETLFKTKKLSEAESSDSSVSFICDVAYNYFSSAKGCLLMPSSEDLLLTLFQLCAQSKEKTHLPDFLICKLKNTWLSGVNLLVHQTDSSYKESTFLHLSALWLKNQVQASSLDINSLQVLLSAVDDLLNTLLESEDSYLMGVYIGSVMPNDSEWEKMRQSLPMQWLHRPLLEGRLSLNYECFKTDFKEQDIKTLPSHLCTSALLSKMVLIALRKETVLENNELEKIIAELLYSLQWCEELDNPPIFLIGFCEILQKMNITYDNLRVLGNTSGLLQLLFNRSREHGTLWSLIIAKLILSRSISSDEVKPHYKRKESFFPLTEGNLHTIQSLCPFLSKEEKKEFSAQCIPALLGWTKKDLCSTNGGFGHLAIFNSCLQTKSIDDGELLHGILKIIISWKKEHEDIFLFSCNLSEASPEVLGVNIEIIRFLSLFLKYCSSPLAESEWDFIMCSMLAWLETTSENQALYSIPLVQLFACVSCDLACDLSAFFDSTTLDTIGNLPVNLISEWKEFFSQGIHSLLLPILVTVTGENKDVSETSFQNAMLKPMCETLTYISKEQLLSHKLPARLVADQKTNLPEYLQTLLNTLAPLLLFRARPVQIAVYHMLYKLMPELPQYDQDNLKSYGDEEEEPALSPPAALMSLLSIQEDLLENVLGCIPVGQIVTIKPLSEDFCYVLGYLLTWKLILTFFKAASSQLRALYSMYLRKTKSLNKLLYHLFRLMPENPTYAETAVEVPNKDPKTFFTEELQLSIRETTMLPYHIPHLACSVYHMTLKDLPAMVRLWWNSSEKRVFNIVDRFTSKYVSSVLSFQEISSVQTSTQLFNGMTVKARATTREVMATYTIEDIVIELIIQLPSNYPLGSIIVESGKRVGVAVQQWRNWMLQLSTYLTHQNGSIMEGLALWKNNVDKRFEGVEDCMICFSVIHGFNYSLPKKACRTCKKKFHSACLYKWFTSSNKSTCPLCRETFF
Sequence of UniProt Q8N108 (Q8N108 whole entry, looked up): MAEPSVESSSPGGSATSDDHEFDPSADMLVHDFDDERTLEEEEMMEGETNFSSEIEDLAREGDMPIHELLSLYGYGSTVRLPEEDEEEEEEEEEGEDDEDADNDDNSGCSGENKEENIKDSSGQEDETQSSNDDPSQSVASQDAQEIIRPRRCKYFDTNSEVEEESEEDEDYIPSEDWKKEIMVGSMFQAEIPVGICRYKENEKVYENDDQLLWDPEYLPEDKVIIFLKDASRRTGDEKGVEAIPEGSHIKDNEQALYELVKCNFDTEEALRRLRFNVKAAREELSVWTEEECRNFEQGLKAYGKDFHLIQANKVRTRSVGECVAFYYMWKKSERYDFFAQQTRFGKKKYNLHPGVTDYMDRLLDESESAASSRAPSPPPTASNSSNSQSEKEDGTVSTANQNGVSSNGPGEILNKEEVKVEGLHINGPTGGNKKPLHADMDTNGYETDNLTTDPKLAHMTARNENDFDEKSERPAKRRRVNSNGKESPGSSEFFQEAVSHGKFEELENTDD
Sequence of UniProt Q96GA3 (Q96GA3 whole entry, looked up): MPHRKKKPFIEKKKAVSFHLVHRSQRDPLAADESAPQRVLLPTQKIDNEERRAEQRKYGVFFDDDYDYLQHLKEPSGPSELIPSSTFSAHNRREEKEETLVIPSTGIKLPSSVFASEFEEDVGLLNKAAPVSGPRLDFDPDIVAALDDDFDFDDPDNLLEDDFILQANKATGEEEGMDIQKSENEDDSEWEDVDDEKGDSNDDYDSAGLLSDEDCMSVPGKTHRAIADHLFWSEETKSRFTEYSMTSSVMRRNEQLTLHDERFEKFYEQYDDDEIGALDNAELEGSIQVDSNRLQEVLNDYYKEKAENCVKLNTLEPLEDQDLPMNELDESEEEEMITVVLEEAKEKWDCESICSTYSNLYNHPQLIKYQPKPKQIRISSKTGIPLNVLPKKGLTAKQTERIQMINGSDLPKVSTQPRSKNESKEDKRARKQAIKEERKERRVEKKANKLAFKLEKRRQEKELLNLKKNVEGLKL
Sequence of UniProt Q9Y496 (Q9Y496 whole entry, looked up): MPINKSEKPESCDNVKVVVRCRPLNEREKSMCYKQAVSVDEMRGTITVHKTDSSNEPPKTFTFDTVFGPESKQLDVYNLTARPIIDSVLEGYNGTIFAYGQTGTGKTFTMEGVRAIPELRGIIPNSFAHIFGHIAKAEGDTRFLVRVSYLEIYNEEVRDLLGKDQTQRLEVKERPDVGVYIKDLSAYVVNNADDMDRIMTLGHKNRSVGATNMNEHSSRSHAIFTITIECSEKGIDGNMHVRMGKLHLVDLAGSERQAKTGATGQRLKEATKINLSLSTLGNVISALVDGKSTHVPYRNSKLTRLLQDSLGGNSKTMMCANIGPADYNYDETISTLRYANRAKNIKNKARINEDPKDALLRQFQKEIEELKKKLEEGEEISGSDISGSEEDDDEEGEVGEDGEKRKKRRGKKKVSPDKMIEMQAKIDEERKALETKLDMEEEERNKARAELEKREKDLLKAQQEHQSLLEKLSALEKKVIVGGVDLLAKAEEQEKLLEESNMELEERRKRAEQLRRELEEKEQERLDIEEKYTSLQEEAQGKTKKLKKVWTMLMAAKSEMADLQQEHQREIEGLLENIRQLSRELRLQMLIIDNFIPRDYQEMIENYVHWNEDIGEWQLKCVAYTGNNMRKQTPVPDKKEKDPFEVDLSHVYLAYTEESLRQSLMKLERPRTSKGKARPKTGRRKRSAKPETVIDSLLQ
Sequence of UniProt Q9NYL2 (Q9NYL2 whole entry, looked up): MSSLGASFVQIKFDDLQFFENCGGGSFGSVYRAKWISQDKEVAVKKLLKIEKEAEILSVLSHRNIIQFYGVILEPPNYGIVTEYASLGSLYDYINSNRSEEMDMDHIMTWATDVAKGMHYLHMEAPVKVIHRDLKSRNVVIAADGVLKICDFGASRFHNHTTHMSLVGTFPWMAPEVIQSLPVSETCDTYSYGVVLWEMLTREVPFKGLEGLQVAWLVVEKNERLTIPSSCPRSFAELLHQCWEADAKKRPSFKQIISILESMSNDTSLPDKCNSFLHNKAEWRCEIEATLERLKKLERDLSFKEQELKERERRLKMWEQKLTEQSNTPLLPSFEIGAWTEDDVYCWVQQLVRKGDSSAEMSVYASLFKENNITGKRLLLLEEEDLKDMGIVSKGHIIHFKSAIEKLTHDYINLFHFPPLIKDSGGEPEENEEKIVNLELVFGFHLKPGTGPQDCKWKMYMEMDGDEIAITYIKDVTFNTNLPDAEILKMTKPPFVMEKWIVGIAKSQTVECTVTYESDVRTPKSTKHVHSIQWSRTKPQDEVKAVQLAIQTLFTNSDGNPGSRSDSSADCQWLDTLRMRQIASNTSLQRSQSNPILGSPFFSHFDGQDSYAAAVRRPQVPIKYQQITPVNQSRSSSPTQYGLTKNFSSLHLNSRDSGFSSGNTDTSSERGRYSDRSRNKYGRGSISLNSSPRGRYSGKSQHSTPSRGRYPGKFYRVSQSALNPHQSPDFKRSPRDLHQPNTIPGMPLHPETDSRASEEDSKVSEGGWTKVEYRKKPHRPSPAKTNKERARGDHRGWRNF

Target | log2 fold change
MCUR1 (UniProt Q96AQ8) | 0.041 (inactive)
ITPRIP (UniProt Q8IWB1) | 0.059 (inactive)
MAP2K1 (UniProt Q02750) | -0.016 (inactive)
LPGAT1 (UniProt Q92604) | -0.05 (inactive)
LMNB1 (UniProt P20700) | -0.03 (inactive)
LTV1 (UniProt Q96GA3) | -0.009 (inactive)
MAIP1 (UniProt Q8WWC4) | -0.014 (inactive)
MIER1 isoform 12 (UniProt Q8N108) | -0.012 (inactive)
KCT2 (UniProt Q8NC54) | 0.029 (inactive)
KPNA4 (UniProt O00629) | -0.016 (inactive)
MAPK12 (UniProt P53778) | 0.066 (inactive)
LDLR (UniProt P01130) | -0.015 (inactive)
LMF2 (UniProt Q9BU23) | -0.035 (inactive)
LTN1 isoform 3 (UniProt O94822) | -0.015 (inactive)
LRPPRC (UniProt P42704) | -0.013 (inactive)
MAD2L1 (UniProt Q13257) | -0.095 (inactive)
LARP4B (UniProt Q92615) | 0.007 (inactive)
ILK (UniProt Q13418) | 0.004 (inactive)
LTO1 (UniProt Q8WV07) | 0.037 (inactive)
KIF3A (UniProt Q9Y496) | -0.016 (inactive)

Target | log2 fold change
MAP3K20 (UniProt Q9NYL2) | -0.167 (inactive)
MAGOHB (UniProt Q96A72) | 0.004 (inactive)
MAP3K4 isoform 2 (UniProt Q9Y6R4) | 0 (inactive)
LIMA1 isoform 4 (UniProt Q9UHB6) | 0.033 (inactive)
MAGEC2 (UniProt Q9UBF1) | -0.02 (inactive)
MAP2K3 isoform 3 (UniProt P46734) | 0.032 (inactive)
MAGEA9 (UniProt P43362) | -0.094 (inactive)
ILVBL (UniProt A1L0T0) | 0.048 (inactive)
MDN1 (UniProt Q9NU22) | -0.046 (inactive)
KIF21A isoform 4 (UniProt Q7Z4S6) | -0.053 (inactive)
LNPK (UniProt Q9C0E8) | 0.013 (inactive)
LRBA (UniProt P50851) | -0.02 (inactive)
LEMD3 (UniProt Q9Y2U8) | 0.03 (inactive)
LAMP2 (UniProt P13473) | 0.042 (inactive)
KLHDC4 (UniProt Q8TBB5) | -0.011 (inactive)
LBR (UniProt Q14739) | -0.092 (inactive)
KHDC4 (UniProt Q7Z7F0) | 0.025 (inactive)
MAP4K4 isoform 3 (UniProt O95819) | 0.043 (inactive)
LEMD2 (UniProt Q8NC56) | 0.082 (inactive)

The targets below were run with CC(=O)c1cnc2ccc(-c3cc(Cl)c(O)c(Cl)c3)nc2c1N[C@H]1CC[C@H](CN(C)C)CC1 in the same assay as above.
Method in brief: as §1

Target | log2 fold change
MCUR1 (UniProt Q96AQ8) | -0.077 (inactive)
ITPRIP (UniProt Q8IWB1) | -0.013 (inactive)
MAP2K1 (UniProt Q02750) | -0.349 (active)
LPGAT1 (UniProt Q92604) | 0.064 (inactive)
LMNB1 (UniProt P20700) | -0.22 (inactive)
LTV1 (UniProt Q96GA3) | 0.224 (inactive)
MAIP1 (UniProt Q8WWC4) | -0.004 (inactive)
MIER1 isoform 12 (UniProt Q8N108) | -0.035 (inactive)
KCT2 (UniProt Q8NC54) | -0.04 (inactive)
KPNA4 (UniProt O00629) | -0.057 (inactive)
MAPK12 (UniProt P53778) | 0.201 (inactive)
LDLR (UniProt P01130) | -0.106 (inactive)
LMF2 (UniProt Q9BU23) | 0.001 (inactive)
LTN1 isoform 3 (UniProt O94822) | -0.02 (inactive)
LRPPRC (UniProt P42704) | -0.439 (inactive)
MAD2L1 (UniProt Q13257) | 0.008 (inactive)
LARP4B (UniProt Q92615) | -0.048 (inactive)
ILK (UniProt Q13418) | -0.029 (inactive)
LTO1 (UniProt Q8WV07) | 0.061 (inactive)
KIF3A (UniProt Q9Y496) | 0.034 (inactive)

Target | log2 fold change
MAP3K20 (UniProt Q9NYL2) | -0.654 (active)
MAGOHB (UniProt Q96A72) | 0.25 (inactive)
MAP3K4 isoform 2 (UniProt Q9Y6R4) | 0.198 (inactive)
LIMA1 isoform 4 (UniProt Q9UHB6) | -0.267 (active)
MAGEC2 (UniProt Q9UBF1) | 0.108 (inactive)
MAP2K3 isoform 3 (UniProt P46734) | -0.457 (active)
MAGEA9 (UniProt P43362) | 0.101 (inactive)
ILVBL (UniProt A1L0T0) | -0.027 (inactive)
MDN1 (UniProt Q9NU22) | -0.126 (inactive)
KIF21A isoform 4 (UniProt Q7Z4S6) | -0.054 (inactive)
LNPK (UniProt Q9C0E8) | 0.004 (inactive)
LRBA (UniProt P50851) | -0.006 (inactive)
LEMD3 (UniProt Q9Y2U8) | -0.173 (inactive)
LAMP2 (UniProt P13473) | -0.083 (inactive)
KLHDC4 (UniProt Q8TBB5) | -0.008 (inactive)
LBR (UniProt Q14739) | 0.038 (inactive)
KHDC4 (UniProt Q7Z7F0) | 0.003 (inactive)
MAP4K4 isoform 3 (UniProt O95819) | -1.13 (active)
LEMD2 (UniProt Q8NC56) | -0.066 (inactive)
